# Reference: the supplement of paper PMC8728848
# The full list was thinned out, with the strongest signals kept by preference.
# Legend:
# Experiment in all cases: glycan array binding signal (z-score within array); higher = stronger binding
# Details in all cases: glycan notation: IUPAC condensed, linker removed
# [1] = target: Glc(a1-4)Glc
# Outline: (§1)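 Glycan array binding is given as a within-array Z-score, which can be read as non-binding when negative. The arrays, 3228 of them, came from the Consortium for Functional Glycomics database and were retained only where the protein sequence was available. Z-scores were averaged across arrays of the same protein sequence at different concentrations or buffers and across linkers.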
# [2] = target: GlcA(b1-3)Gal
# Outline: as §1
# [3] = target: GlcNAc(a1-3)Gal(b1-4)GlcNAc
# Outline: as §1
# [4] = target: GlcNAc(a1-4)Gal(b1-4)GlcNAc(b1-3)Gal(b1-4)GlcNAc(b1-3)Gal(b1-4)GlcNAc
# Outline: as §1
# [5] = target: GlcNAc(a1-6)Gal(b1-4)GlcNAc
# Outline: as §1
# [6] = target: GlcNAc(b1-2)Man(a1-3)[GlcNAc(b1-2)Man(a1-6)]Man(b1-4)GlcNAc(b1-4)GlcNAc
# Outline: as §1
# [7] = target: GlcNAc(b1-2)Man(a1-3)[GlcNAc(b1-4)][GlcNAc(b1-2)Man(a1-6)]Man(b1-4)GlcNAc(b1-4)[Fuc(a1-6)]GlcNAc
# Outline: as §1
# [8] = target: GlcNAc(b1-2)[GlcNAc(b1-6)]Man(a1-6)[GlcNAc(b1-2)Man(a1-3)]Man(b1-4)GlcNAc(b1-4)GlcNAc
# Outline: as §1
# [9] = target: GlcNAc(b1-2)[GlcNAc(b1-6)]Man(a1-6)[GlcNAc(b1-2)Man(a1-3)]Man(b1-4)GlcNAc(b1-4)[Fuc(a1-6)]GlcNAc
# Outline: as §1
# [10] = target: GlcNAc(b1-3)Gal(b1-3)GalNAc
# Outline: as §1
# [11] = target: GlcNAc(b1-3)Gal(b1-4)GlcNAc(b1-3)Gal(b1-4)GlcNAc
# Outline: as §1
# [12] = target: GlcNAc(b1-3)Gal(b1-4)GlcNAc(b1-3)Gal(b1-4)GlcNAc(b1-3)Gal(b1-4)GlcNAc(b1-3)Gal(b1-4)GlcNAc(b1-2)[GlcNAc(b1-3)Gal(b1-4)GlcNAc(b1-3)Gal(b1-4)GlcNAc(b1-3)Gal(b1-4)GlcNAc(b1-3)Gal(b1-4)GlcNAc(b1-6)]Man(a1-6)[GlcNAc(b1-3)Gal(b1-4)GlcNAc(b1-3)Gal(b1-4)GlcNAc(b1-3)Gal(b1-4)GlcNAc(b1-3)Gal(b1-4)GlcNAc(b1-2)Man(a1-3)]Man(b1-4)GlcNAc(b1-4)[Fuc(a1-6)]GlcNAc
# Outline: as §1
# [13] = target: GlcNAc(b1-3)Gal(b1-4)GlcNAc(b1-3)[GlcNAc(b1-3)Gal(b1-4)GlcNAc(b1-3)]GalNAc
# Outline: as §1
# [14] = target: GlcNAc(b1-3)Gal(b1-4)GlcNAc(b1-6)[GlcNAc(b1-3)Gal(b1-3)]GalNAc
# Outline: as §1
# [15] = target: GlcNAc(b1-3)Man
# Outline: as §1
# [16] = target: Man(a1-2)Man(a1-3)[Man(a1-6)]Man(a1-6)[Man(a1-2)Man(a1-3)]Man(b1-4)GlcNAc(b1-4)GlcNAc
# Outline: as §1
# [17] = target: Man(a1-2)Man(a1-6)[Man(a1-3)]Man(a1-6)[Man(a1-2)Man(a1-2)Man(a1-3)]Man
# Outline: as §1
# [18] = target: Man(a1-3)[Man(a1-6)]Man(a1-6)[Man(a1-2)Man(a1-3)]Man(b1-4)GlcNAc(b1-4)GlcNAc
# Outline: as §1
# [19] = target: Neu5Ac(a2-3)Gal(b1-3)GalNAc(b1-4)[Neu5Ac(a2-3)]Gal(b1-4)Glc
# Outline: as §1
# [20] = target: Neu5Ac(a2-3)Gal(b1-3)[Neu5Ac(a2-6)]GlcNAc(b1-3)[Fuc(a1-3)[Gal(b1-4)]GlcNAc(b1-6)]Gal(b1-4)Glc
# Outline: as §1
# [21] = target: Neu5Ac(a2-3)Gal(b1-4)GlcNAc(b1-2)Man(a1-3)[GlcNAc(b1-4)][Neu5Ac(a2-3)Gal(b1-4)GlcNAc(b1-2)Man(a1-6)]Man(b1-4)GlcNAc(b1-4)GlcNAc
# Outline: as §1
# [22] = target: Neu5Ac(a2-3)Gal(b1-4)GlcNAc(b1-3)Gal(b1-4)GlcNAc(b1-3)[Neu5Ac(a2-3)Gal(b1-4)GlcNAc(b1-3)Gal(b1-4)GlcNAc(b1-6)]GalNAc
# Outline: as §1
# [23] = target: Neu5Ac(a2-3)Gal(b1-4)GlcNAc(b1-3)Gal(b1-4)GlcNAc(b1-6)[Gal(b1-3)]GalNAc
# Outline: as §1
# [24] = target: Neu5Ac(a2-3)GalNAc(b1-4)GlcNAc
# Outline: as §1
# [25] = target: Neu5Ac(a2-6)Gal(b1-4)GlcNAc(b1-2)Man(a1-3)Man(b1-4)GlcNAc(b1-4)GlcNAc
# Outline: as §1
# [26] = target: Neu5Ac(a2-6)Gal(b1-4)GlcNAc(b1-3)Gal(b1-3)GlcNAc
# Outline: as §1
# [27] = target: Neu5Ac(a2-8)Neu5Ac(a2-3)Gal(b1-3)GalNAc(b1-4)[Neu5Ac(a2-3)]Gal(b1-4)Glc
# Outline: as §1
# [28] = target: Neu5Ac9Ac(a2-6)Gal(b1-4)GlcNAc
# Outline: as §1
# [29] = target: Neu5Gc(a2-3)Gal(b1-4)[Fuc(a1-3)]GlcNAc
# Outline: as §1
# [30] = target: Neu5Gc(a2-8)Neu5Gc(a2-6)Gal(b1-4)GlcNAc
# Outline: as §1
binder,measurement,setting,value
SSR2 (Sclerotium rolfsii) (protein) MVYKITVRVYQTNPDAFFHPVEKTVWKYANGGTWSITDDQHVLTMGGSGTSGTLRFHADNGESFTATFGVHNYKRWCDIVTNLAADETGMVINQQYYSQKNREEARERQLSNYQVKNAKGRNFQIVYTEAEGNDLHANLIIG,glycan array binding signal (z-score),[1],-0.262
same,glycan array binding signal (z-score),[2],-0.282
same,glycan array binding signal (z-score),[3],3.71
same,glycan array binding signal (z-score),[4],6.99
same,glycan array binding signal (z-score),[5],0.528
same,glycan array binding signal (z-score),[6],6.77
same,glycan array binding signal (z-score),[7],2.85
same,glycan array binding signal (z-score),[8],4.32
same,glycan array binding signal (z-score),[9],4.49
same,glycan array binding signal (z-score),[10],3.63
same,glycan array binding signal (z-score),[11],0.873
same,glycan array binding signal (z-score),[12],1.3
same,glycan array binding signal (z-score),[13],0.552
same,glycan array binding signal (z-score),[14],1.62
same,glycan array binding signal (z-score),[15],-0.149
same,glycan array binding signal (z-score),[16],-0.276
same,glycan array binding signal (z-score),[17],-0.303
same,glycan array binding signal (z-score),[18],-0.244
same,glycan array binding signal (z-score),[19],-0.28
same,glycan array binding signal (z-score),[20],-0.288
same,glycan array binding signal (z-score),[21],-0.284
same,glycan array binding signal (z-score),[22],-0.267
same,glycan array binding signal (z-score),[23],0.625
same,glycan array binding signal (z-score),[24],-0.279
same,glycan array binding signal (z-score),[25],-0.286
same,glycan array binding signal (z-score),[26],-0.286
same,glycan array binding signal (z-score),[27],-0.271
same,glycan array binding signal (z-score),[28],-0.291
same,glycan array binding signal (z-score),[29],-0.284
same,glycan array binding signal (z-score),[30],-0.286
